Measured values as given in PubChem BioAssay AID1159580 (chemical genetic matrix, 2015).
Values joined by “and” are separate entries in the source; they are usually repeats but may differ in a detail not shown here. Equal entries are not always repeated. The campaign covered roughly 5,500 compounds. About 2,000 (36%) were called active. Roughly 18% stayed inconclusive and do not appear here. No stated cut-off is given here; in the data, active means normalized growth mostly below about 0.91 (no sharp cut-off); inconclusive means no clear call, values can overlap the other calls; inactive means mostly above about 0.92. Some of the results follow.

Assay: chemical genetic growth profiling, strain panel (AID 1159580);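 further: tested at 20 µM; growth read once vehicle control cultures reached saturation at 30 °C; 1 = growth at the plate median or of vehicle wells; lower values mean less growth of the strain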
Settings: S. cerevisiae deletion strains, growth OD

Measured: normalized growth

Cc1ccccc1C(OCCN(C)C)c1ccccc1 (centres undefined)
inactive: locus YAL021C, strain ccr4, hits give low values 0.977 | locus YAL026C, strain drs2, hits give low values 1 | locus YAL030W, strain snc1, hits give low values 1 | locus YAL040C, strain CLN3, hits give low values 0.992 | locus YBL061C, strain skt5, hits give low values 1 | locus YBR009C, strain hhf1, hits give low values 0.996 | locus YBR021W, strain FUR4, hits give low values 0.913 | locus YBR023C, strain chs3, hits give low values 1.01 | locus YBR171W, strain sec66, hits give low values 1.01 | locus YBR229C, strain ROT2, hits give low values 1 | locus YBR231C, strain swc5, hits give low values 1 | locus YBR279W, strain paf1, hits give low values 0.993 | locus YCL011C, strain gbp2, hits give low values 1.01 | locus YCL016C, strain dcc1, hits give low values 1.01 | locus YCL029C, strain bik1, hits give low values 1.01 | locus YCL061C, strain MRC1 (second series), hits give low values 0.987 | locus YCL061C, strain MRC1, hits give low values 1.01 | locus YCL069W, strain vba3, hits give low values 1.01 | locus YCR088W, strain abp1, hits give low values 1 | locus YDL005C, strain med2, hits give low values 0.986 | locus YDL035C, strain GPR1, hits give low values 1.01 | locus YDL040C, strain nat1, hits give low values 1.01 | locus YDL074C, strain BRE1, hits give low values 0.959 | locus YDL101C, strain DUN1, hits give low values 1 | locus YDL134C, strain PPH21, hits give low values 1.01 | locus YDL185W, strain tfp1, hits give low values 1.02 | locus YDL192W, strain arf1, hits give low values 1.01 | locus YDR001C, strain nth1, hits give low values 1.01 | locus YDR069C, strain doa4, hits give low values 0.994 | locus YDR101C, strain arx1, hits give low values 1.01 | locus YDR137W, strain rgp1, hits give low values 1.07 | locus YDR150W, strain NUM1, hits give low values 0.994 | locus YDR159W, strain sac3, hits give low values 1.01 | locus YDR162C, strain NBP2, hits give low values 0.993 | locus YDR195W, strain ref2 0.996 | locus YDR297W, strain sur2, hits give low values 1.01 | locus YDR318W, strain mcm21, hits give low values 1.02 | locus YDR334W, strain swr1, hits give low values 1.01 | locus YDR335W, strain msn5, hits give low values 1 | locus YDR363W, strain ESC2, hits give low values 0.998 | locus YDR388W, hits give low values 1.01 | locus YDR392W, strain spt3, hits give low values 0.966 | locus YDR502C, strain sam2, hits give low values 1.01 | locus YEL003W, strain gim4, hits give low values 0.981 | locus YEL037C, strain rad23, hits give low values 0.999 | locus YEL061C, strain CIN8 (second series), hits give low values 1.01 | locus YEL061C, strain CIN8, hits give low values 1 | locus YER002W, strain NOP16, hits give low values 1.01 | locus YER015W, strain faa2, hits give low values 1 | locus YER016W, strain bim1, hits give low values 0.998 | locus YER110C, hits give low values 1.01 | locus YER111C, strain swi4, hits give low values 1 | locus YER155C, strain BEM2 (second series), hits give low values 1.01 | locus YER155C, strain BEM2, hits give low values 1.01 | locus YER167W, strain BCK2, hits give low values 1 | locus YFR010W, strain ubp6, hits give low values 1 | locus YGL078C, strain dbp3, hits give low values 1 | locus YGL086W, strain mad1, hits give low values 0.994 | locus YGL167C, strain pmr1, hits give low values 1.01 | locus YGL173C, strain kem1, hits give low values 0.994 | locus YGL227W, strain vid30, hits give low values 1.02 | locus YGL240W, strain doc1, hits give low values 0.994 | locus YGL248W, strain PDE1, hits give low values 1 | locus YGL253W, strain hxk2, hits give low values 1.01 | locus YGR078C, strain PAC10, hits give low values 1 | locus YGR135W, strain pre9, hits give low values 1 | locus YGR252W, strain gcn5, hits give low values 0.902 | locus YHR013C, strain ard1, hits give low values 0.986 | locus YHR027C, strain rpn1, hits give low values 0.997 | locus YHR030C, strain SLT2, hits give low values 1 and 0.992 | locus YHR079C, strain IRE1 (second series), hits give low values 1.02 | locus YHR079C, strain IRE1, hits give low values 0.973 | locus YHR094C, strain hxt1, hits give low values 1 | locus YHR129C, strain ARP1, hits give low values 1.01 | locus YHR142W, strain chs7, hits give low values 1.01 | locus YHR200W, strain rpn10, hits give low values 1.01 | locus YIL066C, strain RNR3, hits give low values 1.01 | locus YIL073C, strain SPO22, hits give low values 1.05 | locus YIL125W, strain kgd1, hits give low values 0.994 | locus YIR030C, strain dcg1, hits give low values 1.02 | locus YJL092W, strain hpr5, hits give low values 1.01 | locus YJL095W, strain BCK1 (second series), hits give low values 1.01 | locus YJL095W, strain BCK1, hits give low values 0.983 and 0.99 | locus YJL115W, strain asf1, hits give low values 0.992 | locus YJL129C, strain trk1, hits give low values 0.986 | locus YJL134W, strain LCB3, hits give low values 1 | locus YJL154C, strain vps35, hits give low values 1 | locus YJL164C, strain tpk1, hits give low values 0.991 | locus YJL166W, strain qcr8, hits give low values 1.01 | locus YJL168C, strain set2, hits give low values 1.01 | locus YJL187C, strain SWE1 (second series), hits give low values 1 | locus YJL187C, strain SWE1, hits give low values 1.01 | locus YJR043C, strain POL32, hits give low values 0.995 | locus YJR066W, strain TOR1, hits give low values 0.952
